# Compounds without any hit were thinned out: in the full panel of roughly 83,000, 20% have a hit.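 A percent growth of 40 corresponds to 60% growth inhibition; 0 means no net growth; -100 means all cells died. Active threshold: below 10.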 A number with no mark means an inactive call. Active and inactive are the calls of the source.
# Legend:
# Assay in all cases: NCI-60 one-dose screen, 48 h (100 = growth as untreated, 0 = no growth, -100 = all killed)
# SK-MEL-2 melanoma = conditions: 10 µM unless noted
# EKVX NSCLC = conditions: 10 µM unless noted
# SN12C renal = conditions: 10 µM unless noted
# UO-31 renal = conditions: 10 µM unless noted
# TK-10 renal = conditions: 10 µM unless noted
# ACHN renal = conditions: 10 µM unless noted
# CAKI-1 renal = conditions: 10 µM unless noted
# A498 renal = conditions: 10 µM unless noted
# CCRF-CEM leukemia = conditions: 10 µM unless noted
# MOLT-4 leukemia = conditions: 10 µM unless noted
# SR leukemia = conditions: 10 µM unless noted
# RPMI-8226 leukemia = conditions: 10 µM unless noted
# OVCAR-8 ovarian = conditions: 10 µM unless noted
# OVCAR-5 ovarian = conditions: 10 µM unless noted
# OVCAR-4 ovarian = conditions: 10 µM
# SK-OV-3 ovarian = conditions: 10 µM unless noted
# IGROV1 ovarian = conditions: 10 µM unless noted
# OVCAR-3 ovarian = conditions: 10 µM unless noted
# NCI/ADR-RES ovarian = conditions: 10 µM unless noted
# HS 578T breast = conditions: 10 µM unless noted
Compound,growth (SK-MEL-2 melanoma),growth (EKVX NSCLC),growth (SN12C renal),growth (UO-31 renal),growth (TK-10 renal),growth (ACHN renal),growth (CAKI-1 renal),growth (A498 renal),growth (CCRF-CEM leukemia),growth (MOLT-4 leukemia),growth (SR leukemia),growth (RPMI-8226 leukemia),growth (OVCAR-8 ovarian),growth (OVCAR-5 ovarian),growth (OVCAR-4 ovarian),growth (SK-OV-3 ovarian),growth (IGROV1 ovarian),growth (OVCAR-3 ovarian),growth (NCI/ADR-RES ovarian),growth (HS 578T breast)
COc1ccc(C(=O)CSc2nnc(-c3cc(-c4ccccc4)nc4ccccc34)o2)cc1,129%,109%,97.3%,96%,116%,108%,95.7%,100%,112%,120%,96.3%,121%,103%,105%,107%,119%,102%,109%,103%,–
CCN(CC)CCCOc1ccc2c(c1)O/C(=C\c1cccc(OC)c1)C2=O,118%,97.4%,87.1%,73.8%,98.7%,99.8%,87.4%,72.6%,102%,97.7%,63.3%,96.2%,90.8%,95.7%,94.2%,115%,97.7%,91.2%,94.8%,–
Nc1nc(Nc2ccccc2)c2ncn(Cc3cc4c(cc3Br)OCO4)c2n1,36.9%,44.7%,7.96% (active),40.3%,35.1%,16.9%,18.2%,-3.53% (active),11.2%,10.4%,10.5%,9.96% (active),6.21% (active),32.1%,40.6%,11.5%,37.5%,–,8.6% (active),34.1%
CCN(CC)CCCC(C)Nc1ccnc2cc(Cl)c(SCc3ccccc3)cc12 (centres undefined),-71.1% (active),3.57% (active),20.4%,-84.1% (active),-30.8% (active),-89.2% (active),-62.2% (active),-90.1% (active),-25.9% (active),-29.3% (active),-42.6% (active),-36.6% (active),-9.3% (active),-13.7% (active),7.81% (active),-43.1% (active),-26.7% (active),-28.5% (active),-18.3% (active),–
COc1ccc2c(c1)C(C)Cc1c(Cl)ncnc1N2C (centres undefined),-29.4% (active),12.4%,-0.561% (active),16.9%,13%,9.12% (active),2.36% (active),-39.3% (active),13.8%,1.59% (active),-2.06% (active),-2.61% (active),7% (active),41.5%,7.09% (active),12.2%,23.7%,–,2.03% (active),16.9%
CCN(CC)CCCNCc1cc(-c2ccccc2)nc2ccccc12,109%,93.7%,48%,23.7%,46.8%,101%,100%,75.2%,11.8%,8.2% (active),4.37% (active),20%,35.1%,109%,56.3%,92.4%,–,35.7%,-32% (active),–
COc1ccc(OC)c([N+](=O)[O-])c1C(=O)CNC(C)=O,109%,97.5%,100%,84.7%,105%,100%,96.4%,94.1%,110%,101%,118%,93.4%,99.5%,99.9%,103%,105%,106%,–,94.9%,-2.16% (active)
O=C(O)c1cc([N+](=O)[O-])ccc1Br,107%,98.5%,101%,86.3%,95.5%,94.2%,97.6%,106%,105%,99.8%,112%,99%,101%,90.8%,99.2%,113%,103%,–,98.1%,106%
CCCCCCCCN(CCCCCCCC)CC(O)c1ccc(Cl)c(C)c1Cl (centres undefined),123%,99.4%,84%,45.1%,94.6%,74.7%,72.5%,70.7%,78%,91.4%,52.6%,72.8%,93.6%,84.1%,93.5%,77.5%,–,–,89.6%,–
COCc1nc2ccccc2[nH]1,102%,93.9%,104%,87.3%,97.3%,99.9%,93.4%,104%,105%,93%,101%,108%,102%,99.8%,106%,101%,101%,–,98.9%,101%
CN(C)c1cc(NN=C(c2ccc(O)cc2)c2ccc(O)cc2)c([N+](=O)[O-])cc1[N+](=O)[O-],-12.1% (active),94.2%,93.8%,1.38% (active),136%,50.1%,74.8%,135%,107%,97.6%,92.2%,131%,8.9% (active),98.4%,97%,96.5%,–,95.5%,44.2%,102%
COc1cc(NN=C(c2ccc(O)cc2)c2ccc(O)cc2)c([N+](=O)[O-])cc1[N+](=O)[O-],-70.2% (active),108%,90.5%,-66.4% (active),93.5%,42.4%,97%,125%,103%,94.6%,50.6%,81.5%,-31.7% (active),24.1%,88.9%,5.8% (active),–,60.9%,8.39% (active),93.8%
COC(=O)c1cc2c(=O)[nH]cc3c2c(n1)CCC3,95.2%,101%,97.2%,75.4%,106%,105%,97.4%,104%,103%,100%,113%,76.2%,105%,99.8%,103%,100%,–,99.1%,108%,109%

# Reference: PubChem BioAssay (NCI)
